Sampled rows, rich in hits. Any-hit rate of the full collection: about 19%.
S-ASM inh: Inhibitors of Secretory Acid Sphingomyelinase (S-ASM): qHTS; Sphingomyelin phosphodiesterase (Homo sapiens), P17405; placental ASM, HMU-PC fluorogenic substrate, 60 min; Potency, µM (doses to about 57.5 µM), for the others: at the highest dose activity change, negative = inhibition, most hits filed as inhibitors; hit rate 0.006% among 340,000; further: potency means the concentration at half of the fitted maximal effect
Target sequence (P17405 47-631 limits assumed): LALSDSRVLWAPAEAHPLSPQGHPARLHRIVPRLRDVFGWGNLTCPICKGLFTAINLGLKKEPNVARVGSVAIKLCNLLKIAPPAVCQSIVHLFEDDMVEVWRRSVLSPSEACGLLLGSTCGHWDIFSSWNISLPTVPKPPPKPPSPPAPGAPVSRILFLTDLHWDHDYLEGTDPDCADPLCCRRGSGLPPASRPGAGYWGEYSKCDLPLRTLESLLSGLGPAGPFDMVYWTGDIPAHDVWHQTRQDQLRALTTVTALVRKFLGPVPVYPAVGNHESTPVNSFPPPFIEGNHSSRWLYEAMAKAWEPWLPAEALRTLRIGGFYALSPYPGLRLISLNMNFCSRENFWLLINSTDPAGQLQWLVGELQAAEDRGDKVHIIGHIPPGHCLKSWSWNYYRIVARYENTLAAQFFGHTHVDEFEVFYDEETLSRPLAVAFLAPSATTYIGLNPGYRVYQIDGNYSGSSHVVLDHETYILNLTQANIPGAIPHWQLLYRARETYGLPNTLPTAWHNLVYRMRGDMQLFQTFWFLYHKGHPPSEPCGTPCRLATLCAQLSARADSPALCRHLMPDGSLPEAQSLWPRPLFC
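qHTS format. ASM enzyme prepared from human placenta hydrolyses the fluorogenic substrate HMU-PC0 (9 uM final) over 60 min at 37 °C after a 10 min compound preincubation.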
TDP1 cell noCPT: qHTS for Inhibitors of human tyrosyl-DNA phosphodiesterase 1 (TDP1): qHTS in cells in absence of CPT. DT40 Tdp1-/- hTDP1 cells, no CPT, ATP luminescence, 48 h. Potency, µM (highest dose often 46.2 µM), for inactives: at the top dose activity change, negative = growth inhibition, most hits filed as inhibitors. hit rate 15% among 420,000. AID 686978, 2013; further: potency means the concentration at half of the fitted maximal effect; on the % scale 0 is the no-effect control and ±100 the full control effect; nearly all actives have a fitted effect of over 55% in size
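Stably hTDP1-transfected Tdp1-null chicken DT40 cells were treated with library compounds minus camptothecin and grown for at least 48 hr at 37 °C, after which cellular ATP was quantified by luminescence.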
IL1B secr inh: qHTS for Inhibitors of Inflammasome Signaling: IL-1-beta AlphaLISA Primary Screen | hit rate 4.7% among 360,000 | AID 743279, 2014 | activity change, % at 57.5 µM | THP-1 LPS/ATP IL-1B secretion, AlphaLISA, 16 h; active compounds read low; in the data active means activity change below about -50%; inconclusive means mostly about -30% to -49%; further: on the % scale 0 is the no-effect control and ±100 the full control effect
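Secreted IL-1B measured by AlphaLISA bead assay after 16 h compound exposure of THP-1 cells; compounds (final up to 57.5 uM) added 1 h before LPS (250 ng/mL) and ATP (1.25 mM) stimulation; lower signal means less secretion.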
TGFb inhibitor: qHTS for Inhibitors of TGF-b. AID 588855, 2011. HepG2 CAGA-GFP TGF-b/SMAD3 reporter, GFP fluorescence, 18 h; TGF-beta stimulated, 500 pg/mL final. Potency, µM (highest dose often 46.1 µM), inactives show at the top dose activity, negative = inhibition, usual class: inhibitors. hit rate 1.2% among 410,000; further: potency means the concentration at half of the fitted maximal effect; on the % scale 0 is the no-effect control and ±100 the full control effect; nearly all actives have a fitted effect of over 65% in size
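HEPG2 CAGA-GFP, 1000 cells/well; 2 h settle, 37 C; cpd via pin tool; TGF-b 500 pg/mL final; 18 h, 37 C; GFP imaging ex488/em500-530; %Activity normalised to -TGF-b and +DMSO controls; CRC fit, curve class.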
HepG2 tox: qHTS for Inhibitors of TGF-b: Cytotox Counterscreen. HepG2 CAGA-GFP viability, ATP luminescence, 18 h. Potency, µM (series often up to 46.1 µM), for the others: top-dose activity change, negative = cytotoxicity, usual class: cytotoxic. hit rate 0.76% among 410,000; further: potency means the concentration at half of the fitted maximal effect
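CellTiter-Glo luminescence gave cytotoxicity after 18 hours at 37 degrees C. The cells were HepG2 CAGA-GFP in 1% FBS DMEM, stimulated with 500 pg/mL TGF-beta after compound addition. %Activity was normalised to no-cell wells (complete cell-killing) and DMSO (no toxicity), and curves were fitted and classified.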
TDP1 cell CPT: qHTS for Inhibitors of human tyrosyl-DNA phosphodiesterase 1 (TDP1): qHTS in cells in presence of CPT. chicken DT40 Tdp1-/-;hTDP1 cells + 20 nM CPT, ATP luminescence, 48 h. AID 686979, 2013. Potency, µM (series often up to 46.2 µM), inactives show top-dose activity change, negative = growth inhibition, hits mostly inhibitors. hit rate 12% among 420,000; further: potency means the concentration at half of the fitted maximal effect; on the % scale 0 is the no-effect control and ±100 the full control effect; nearly all actives have a fitted effect of over 55% in size
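Chicken DT40 Tdp1-/- cells complemented with human TDP1, 400 cells/well, exposed to compounds plus 20 nM camptothecin for at least 48 h at 37 C; viability read as ATP content by CellTiter-Glo luminescence.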
The depositor's hits bear a star; ? = inconclusive; · = no result shown; [ ] = dose if it differs, or a comment. Unless noted, the call rests on the fitted dose curve; in most records, active means well fitted curve in the direction sought with a large enough effect; inconclusive means small, poorly fitted or top-dose-only effect, or another doubt; inactive means no such curve, though single readings can be large; an effect the other way counts as inactive or inconclusive.

SMILES | S-ASM inh | TDP1 cell noCPT | IL1B secr inh | TGFb inhibitor | HepG2 tox | TDP1 cell CPT
COc1ccc(CN2CCN(Cc3ccc(C)cc3)C(CCO)C2)cc1OC (stereo not given) | 0% | -10% | 23 | -9% | -14% | ?
CC(C)n1ncc2c(C(=O)Nc3ccc(S(N)(=O)=O)cc3)cc(C3CC3)nc21 | 11% | -9% | ? | -12% | -33% | -18%
Cc1ccc(C)c(N2CCN(C(=O)c3ccc4c(=O)n(CCc5ccccc5)c(=O)[nH]c4c3)CC2)c1 | · | 16µM* | · | ? | -14% | 21µM*
CCOC(=O)c1ccc(NC(=S)N(CCN2CCCCCC2)Cc2cccs2)cc1 | -2% | 15µM* | -3 | 6% | -2% | ?
O=C(NCc1cccs1)c1ccc2c(c1)N(Cc1cccc(F)c1)C(=O)c1ccccc1S2 | · | -27% | · | -10% | -28% | -18%
CCOC(=O)C(=CNc1ccc2c(c1)CCN2C(C)=O)C(=O)OCC | 34% | 7.3µM* | -9 | 0% | 43% | 21µM*
CCC(c1nc2ccccc2[nH]1)n1c(-c2cnccn2)nc2ccccc21 (stereo not given) | · | -13% | ? | · | · | 13%
CC(C)(Cc1c[nH]c2ccccc12)NCC(O)COc1ccccc1C#N (stereo not given) | · | 24µM* | · | · | · | 21µM*
Cc1cccc2cc(CN(C(=O)c3ccc(C(F)(F)F)cc3)C3CC3)c(N3CCC(O)CC3)nc12 | · | ? | · | · | · | -4%[9.04 µM]
CCn1c(=O)c2cc(C(=O)NCCCN3CCN(c4ccc(F)cc4)CC3)sc2c2ccccc21 | · | 6.5µM* | · | ? | -6% | 18µM*
CSc1ccccc1NC(=O)CN(C)Cc1ccc(Br)cc1 | -1% | ? | ? | 6% | 8% | -6%
COC(=O)[C@H](Cc1ccccc1)N1C/C=C\COc2c(Cl)cc(Cl)cc2S1(=O)=O | 7% | ? | 0 | ? | -4% | ?
O=C(O)CCS(=O)(=O)c1ccccc1Cl | 5% | -21% | 0 | -4% | -10% | 6%
COc1ccc(OC)c(CNS(=O)(=O)c2cn(C)cn2)c1 | 8% | -13% | -24 | -1% | -22% | 7%
Cc1ccc(-n2nnnc2SC(C)C(=O)Nc2ccc(Cl)cn2)cc1 (stereo not given) | -11% | ? | -57* | -3% | -4% | ?
S=C(Nc1cc(Cl)ccc1Oc1ccccc1)N1CCN(c2ccccn2)CC1 | 0% | ? | -79* | ? | -9% | ?
CSc1ncccc1C(=O)N1CCN(S(=O)(=O)c2ccc(F)cc2)CC1 | 3% | 12% | 6 | -13% | -4% | -21%
Cc1c(Cn2cnc3c(cnn3C(C)(C)C)c2=O)cccc1C(F)(F)F | · | · | · | -27% | -7% | ·
Cc1cc(C)cc(NC(=O)CNC(c2ccccc2)c2ccccc2)c1 | -3% | 10µM* | -6 | -29% | 1% | ?
COC(=O)c1c(NC(=O)c2cc(OC)c(OC)c(OC)c2Br)sc2c1CCC(C)C2 (stereo not given) | · | 21µM* | · | 0% | 2% | ?
C/C(O)=C\c1nc2ccccc2oc1=O | 4% | 7.3µM* | 40 | -16% | -38% | 10µM*

Bioassay records: PubChem BioAssay, National Center for Advancing Translational Sciences (NCATS)
